Screens as filed in PubChem BioAssay.
Luc counter – Counterscreen for Luciferase (Kinase-Glo TM) Inhibition. Kinase-Glo luciferase, ATP luminescence, 8 min. Potency, µM (top dose mostly 38.3 µM), without a hit: at the highest dose activity change, negative = inhibition, hits mostly inhibitors. 200,000 compounds, 0.28% hits. AID 1379, 2008; also: % is scaled to controls: 0 for no effect and ±100 for the full control effect; nearly all actives have a fitted effect of over 60% in size
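Compounds were added to a substrate mix at pH 7.2 (50 mM imidazole, 10 uM ATP, within the enzyme's linear range), followed by Kinase-Glo detection reagent; luminescence was measured after 8 minutes at ambient temperature.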
FLuc modulator – qHTS profiling assay for firefly luciferase inhibitor/activator using purifed enzyme and Km concentrations of substrates (counterscreen for miR-21 project); Luciferin 4-monooxygenase (Photinus pyralis), P08659; purified FLuc, Km substrates, luminescence inhibition; Potency, µM (doses to about 57.5 µM), for inactives: at the highest dose activity change, negative = inhibition, usual class: inhibitors; 360,000 compounds, 6.9% hits; AID 588342, 2011;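 also: plate controls were vehicle for no effect and reference inhibitor for full effect; nearly all actives have a fitted effect of over 55% in size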
Target sequence (P08659 whole entry, looked up): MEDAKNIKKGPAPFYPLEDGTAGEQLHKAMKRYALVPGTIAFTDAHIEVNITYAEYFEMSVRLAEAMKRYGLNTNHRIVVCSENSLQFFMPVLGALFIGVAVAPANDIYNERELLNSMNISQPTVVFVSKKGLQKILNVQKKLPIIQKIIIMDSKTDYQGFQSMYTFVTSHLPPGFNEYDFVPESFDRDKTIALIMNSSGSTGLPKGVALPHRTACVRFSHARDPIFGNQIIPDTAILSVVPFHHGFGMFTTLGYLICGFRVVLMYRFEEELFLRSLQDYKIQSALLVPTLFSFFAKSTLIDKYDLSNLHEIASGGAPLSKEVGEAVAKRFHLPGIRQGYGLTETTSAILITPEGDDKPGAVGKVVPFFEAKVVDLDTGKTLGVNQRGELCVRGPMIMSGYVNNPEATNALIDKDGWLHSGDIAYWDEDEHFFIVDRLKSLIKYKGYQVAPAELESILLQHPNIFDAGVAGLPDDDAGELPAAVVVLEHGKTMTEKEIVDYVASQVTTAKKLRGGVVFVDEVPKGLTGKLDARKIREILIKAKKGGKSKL
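Biochemical qHTS of compounds, final roughly 60 µM downward over six points, against 10 nM purified firefly luciferase using Km concentrations of substrates (10 uM D-luciferin, 10 uM ATP) in Tris acetate pH 7.5 buffer; luminescence output.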
ELG1 genotoxic – qHTS screen for small molecules that induce genotoxicity in human embryonic kidney (HEK293T) cells expressing luciferase-tagged ELG1. HEK293T ELG1-luciferase reporter, luminescence, 16 h. Potency, µM (highest dose often 46 µM), for the others: at the highest dose activity change, positive = activation, hits mostly activators. 330,000 compounds, 1.3% hits. AID 504466, 2011; also: % of control where 0% means no effect; nearly all actives have a fitted effect of over 60% in size
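16 hr compound incubation (37 °C, 5% CO2) of HEK293T cells carrying luciferase-tagged ELG1; luciferase then measured by ONE-Glo luminescence after 30 min at RT.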
NPC1 prom act – qHTS Assay for NPC1 Promoter Activators; Potency, µM (doses to about 9.22 µM), for the others: at the highest dose activation, usual class: activators; Huh7 NPC1 promoter luciferase reporter, 24 h; 320,000 compounds, 2.4% hits; also: % of control where 0% means no effect; nearly all actives have a fitted effect of over 60% in size
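Stable NPC1-promoter luciferase Huh7 line; cpd (DMSO) 24 h, 37 °C, 5% CO2; Amplite luciferase reagent 10 min RT; luminescence readout. qHTS format.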
SMN2 splice up – qHTS Assay for Enhancers of SMN2 Splice Variant Expression; HEK293 SMN2-luciferase splicing reporter, luminescence, 30-36 h; Potency, µM (titrated, usually from 46.1 µM), for inactives: top-dose activity change, positive = activation, usual class: activators; 210,000 compounds, 2.8% hits; also: % of control where 0% means no effect; nearly all actives have a fitted effect of over 55% in size
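HEK293 cells carry an SMN2 […]–luciferase reporter in which exon 7 inclusion puts luciferase in frame. Cells were plated 10-12 h before compound addition, then incubated 30-36 h at 37C. ONE-Glo luminescence was read; sodium butyrate at 4.5 mM final served as control.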
Rab9 promoter act – qHTS Assay for Rab9 Promoter Activators; 320,000 compounds, 2.8% hits; Potency, µM (top dose mostly 9.22 µM), inactives show top-dose activation, negative = inhibition, hits mostly activators; Huh7 Rab9 promoter-luciferase reporter, luminescence, 24 h; also: % of control where 0% means no effect; nearly all actives have a fitted effect of over 60% in size
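Huh7 cells stably carrying Rab9 promoter–luciferase reporter, plated 1500 cells/well, compound added after 2 h and incubated 24 h at 37 °C; luciferase luminescence then read after 10 min with detection reagent.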
* = called active by the depositor; ? = inconclusive; / = no result shown; [ ] = another dose, or the depositor's remark. The list is not random: actives were taken first. Their share in the collection is about 7.5%. Calls follow the shape of the dose curve; as a rule, active = well fitted curve in the direction sought with a large enough effect; inconclusive = small, poorly fitted or top-dose-only effect, or another doubt; inactive = no such curve, though single readings can be large; an effect the other way counts as inactive or inconclusive. Potency is read from the fitted curve at half-maximal effect.

SMILES | Luc counter | FLuc modulator | ELG1 genotoxic | NPC1 prom act | SMN2 splice up | Rab9 promoter act
Cc1ccc(NC(=O)Nc2ccc3c(c2)nnn3C)cc1C | / | -7.1% | 12.6% | ? | / | ?
Cc1ccc(OC(F)F)c(NC(=O)Nc2ccc3c(c2)OCO3)c1 | / | ? | -4.6% | 3.7% | / | 6.1%
COc1cccc(-c2nnc(-c3ccco3)o2)c1 | -6.1% | 9.53µM* | ? | 2.51µM* | 11.2µM* | 2.51µM*
Cc1c(C(=O)Nc2ccc(S(=O)(=O)N3CCOCC3)cc2)cccc1[N+](=O)[O-] | / | -1.1% | 7.4% | 1.6% | / | -5.4%
COC(=O)C1=C(C)NC=C([N+](=O)[O-])C1c1ccc(OC)cc1 (stereo not drawn) | -0.3% | -1.5% | 9.0% | -1.4% | 5.0% | -0.9%
COCc1cc(C)n(CC(=O)Nc2ccc3c(c2)OCO3)c(=O)c1C#N | / | -0.4% | -0.8% | 3.4% | / | -3.8%
Oc1ccc(Nc2nc(-c3ccc4ccccc4c3)cs2)cc1 | -2.6% | 1.07µM* | ? | ? | 25.1% | ?
Cc1cc([N+](=O)[O-])ccc1N=Nc1c(N)[nH]n(-c2ccccc2)c1=O | -3.5% | -6.2% | -1.4% | 7.6% | 2.2% | -2.2%
O=C(NCCN1CCN(C(=O)c2cccc(Br)c2)CC1)C(=O)Nc1ccc(Br)cc1 | / | 0.0% | -10.1% | -4.3% | / | -5.0%
O=S(=O)(Nc1ccc(N2CCCCC2)cc1)c1ccc(F)cc1F | / | -2.3% | 0.3% | 1.9% | / | -2.7%
COc1ccccc1NCCC(=O)OCC(=O)Nc1ccccc1F | / | / | -0.3% | / | / | /
Clc1ccc(-c2cc(COc3ccccc3)on2)cc1 | 2.0% | 10.7µM* | -15.5% | 15.2% | ? | ?
CCOC(=O)/C(N=Nc1ccc2c(c1)OCO2)=C(\C)O | -9.9% | 13.5µM* | ? | 3.98µM* | 11.2µM* | 2.51µM*
CSc1ccc(/C=C(\NC(=O)c2ccco2)C(=O)N2CCCCC2)cc1 | / | -2.8% | 1.0% | 0.2% | / | 6.0%
Cc1cc2nc(-c3ccc(SCC(=O)Nc4ccc(S(=O)(=O)NC5CC5)cc4)nc3)[nH]c2cc1C | -22.5% | 0.107µM* | ? | 2.82µM* | 3.55µM* | 1.41µM*
O=C(Nc1cccc([N+](=O)[O-])c1)Nc1cccs1 | -2.0% | 26.9µM* | -8.3% | 9.8% | -18.9% | 9.3%
CCC(=O)n1nc(-c2ccc(Cl)cc2)nc1SC | -2.8% | ? | ? | 28.3% | 12.6µM* | ?
Cc1cc(C)n(-c2cc(C(C)(C)C)nc3c(-c4ccccc4)cnn23)n1 | / | 1.9µM* | ? | 2.51µM* | / | 2.82µM*
Cc1c(/C=C(\C#N)C(=O)Nc2cccc(Cl)c2)c2ccccc2n1Cc1ccccc1Cl | / | -5.1% | / | / | -2.1% | /
CCOC(=O)c1cnn(-c2cc(C)c3ccccc3n2)c1N | -3.7% | 8.49µM* | 7.0% | ? | 0.5% | -30.8%
COc1cccc(C(=O)Nc2ccc3c(c2)C(=O)c2ccccc2C3=O)c1 | -4.9% | ? | ? | 3.16µM* | -15.2%[1.84 µM] | ?
Cc1ccc(C2=NN3C(C2)c2ccccc2OC32C(=O)Nc3ccccc32)cc1 (stereo not drawn) | -1.6% | 15.1µM* | ? | 2.51µM* | ? | ?
Cc1cccc(/C=C(\C#N)c2nc3ccccc3c(=O)[nH]2)c1 | / | 1.0% | / | / | -1.5% | /
O=C(OCC(=O)c1ccc[nH]1)c1ccc(Cl)c(Cl)c1 | / | / | -2.4% | / | / | /
COc1cccc(COc2cc3ccccc3nc2C)c1 | -3.3% | 19µM* | -0.4% | -10.3% | -14.1% | -27.8%
SMILES | Luc counter | FLuc modulator | ELG1 genotoxic | NPC1 prom act | SMN2 splice up | Rab9 promoter act
O=C(NCc1ccccc1)N1CCn2c(nc3ccccc32)C1 | 0.5% | 0.8% | -3.4% | 0.5% | 9.4% | 0.9%
Cc1cc(/C=C2\SC(=O)N(C)C2=O)c(C)n1-c1ccc(O)cc1 | / | 0.477µM* | 0.651µM* | 0.447µM* | / | 0.199µM*
O=C(COC(=O)c1cccc(O)c1)Nc1nnc(-c2ccccc2)o1 | / | -19.0% | 2.5% | 0.0% | / | -2.0%
COc1ccc2c(c1)CCc1sc(NC(=O)c3cccc(Br)c3)nc1-2 | / | -12.9% | / | / | / | /
COc1cc(C(=O)Oc2ccc3ccc(O)cc3c2)cc(OC)c1OC | / | -12.5% | ? | -0.3% | / | 4.3%
COc1cc(/C=N/Nc2nc3ccccc3[nH]c2=O)ccc1O | -8.5% | 15.1µM* | -3.3% | 9.0% | ? | 1.9%
CCn1cnc2cc(NCc3ccc(Br)cc3)ccc21 | / | 13.5µM* | ? | 3.55µM* | / | 0.708µM*
Cc1ccnc(NC(=O)CNC(=O)c2ccc3c(c2)OCO3)c1 | / | -6.4% | 18.8% | 0.2% | / | 0.7%
CN(C(=O)c1ccc(NC(=O)Cc2cccc(NC(=O)C3CCN(C(=O)C4CCCC4)CC3)c2)cc1)C1CCCC1 | / | -2.3% | 0.0% | -2.1% | / | -2.7%
COc1ccccc1C(=O)NC1(C(F)(F)F)C(=O)NC(C)=C1C#N (stereo not drawn) | / | -0.7% | / | / | 4.4% | /
CCOc1cc(C(=O)Nc2ccc(-c3nc4ccccc4s3)cc2Cl)cc(OCC)c1OCC | / | 13.5µM* | / | / | / | /
COC(CNC(=O)C(=O)Nc1cc2c3c(c1)CCN3C(=O)CC2)OC | / | 0.9% | 10.0% | 3.1% | / | -4.4%
CCOC(=O)c1c(C)nc(C)c(C(=O)OCC)c1-c1ccccc1 | 9.7% | 6.01µM* | 19.0% | 3.98µM* | 15.8µM* | 2.24µM*
CNC(=O)CSc1ncnc2c1cnn2-c1ccccc1 | -2.3% | ? | 11.8% | 14.5% | -15.0% | ?
Cc1cc(OCC(=O)Nc2ccc(Br)cc2)cc2c1C(=O)CC(C)(C)O2 | / | -13.1% | -8.4% | -6.6% | / | -6.0%
Cc1ccc(C(=O)N/N=C\c2cccs2)cn1 | -1.5% | 23.9µM* | -4.3% | 20.9% | 2.6% | 18.1%
